Laboratory results taken from the supplement of paper PMC3334620.
Whole data set: some 33,000 sequences, median “E-score (-0.5 to 0.5)” near -0.015, cut for the highest 2% near 0.3. The sample as a whole holds a higher share of the highest values than the screen did.

molecular target: T1, Abf1 (UniProt P14164); assay: PBM E-score (8-mer binding enrichment) (E-score (-0.5 to 0.5)); higher = stronger / more preferred TF binding; conditions: protein concentration: 200 nM; construct: GST-full length
T1 sequence: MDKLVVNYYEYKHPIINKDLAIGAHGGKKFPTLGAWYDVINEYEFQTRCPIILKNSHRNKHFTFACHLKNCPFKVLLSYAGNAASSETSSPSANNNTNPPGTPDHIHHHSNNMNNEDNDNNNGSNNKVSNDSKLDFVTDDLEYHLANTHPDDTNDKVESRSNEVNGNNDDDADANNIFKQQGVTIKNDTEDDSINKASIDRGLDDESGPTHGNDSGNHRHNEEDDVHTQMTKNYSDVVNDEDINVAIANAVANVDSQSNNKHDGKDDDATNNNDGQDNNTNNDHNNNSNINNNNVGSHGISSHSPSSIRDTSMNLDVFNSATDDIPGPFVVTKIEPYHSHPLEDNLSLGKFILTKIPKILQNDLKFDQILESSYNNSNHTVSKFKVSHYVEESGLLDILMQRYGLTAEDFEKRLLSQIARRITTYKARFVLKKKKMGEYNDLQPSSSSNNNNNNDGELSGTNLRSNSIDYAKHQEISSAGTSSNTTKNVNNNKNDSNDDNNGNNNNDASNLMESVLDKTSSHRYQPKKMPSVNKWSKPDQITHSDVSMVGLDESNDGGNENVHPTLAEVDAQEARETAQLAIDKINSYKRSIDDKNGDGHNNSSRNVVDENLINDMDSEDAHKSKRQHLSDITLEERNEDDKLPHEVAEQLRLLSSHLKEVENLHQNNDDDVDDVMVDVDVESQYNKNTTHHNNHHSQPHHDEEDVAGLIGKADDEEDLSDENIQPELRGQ
Description: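 Universal 'all 10-mer' protein binding microarrays (Agilent AMADID 015681) probed with GST-tagged S. cerevisiae TFs (full-length or DBD) made by in vitro transcription/translation (PURExpress), about 100-200 nM. Bound TF was detected with fluorescent anti-GST. Each ungapped 8-mer (which stands for itself and its reverse complement) is scored by the PBM enrichment score (E-score), a modified Wilcoxon-Mann-Whitney statistic from -0.5 to +0.5, computed with the Universal PBM Analysis Suite. Scale: above 0.35 generally sequence-specific binding.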

Sequence | PBM E-score
AGCTCGTA | 0.149
CGATGATA | 0.305
ACTCTGTG | -0.0599
CGACCTCA | 0.00561
AGTATCGC | 0.0404
ATTGATAG | -0.0465
ATCGTACC | 0.0609
TGGGGCAA | -0.281
ATTACGGC | 0.184
ACGGCGCT | 0.09
ATTAACCC | -0.086
AAATGATG | 0.318
ATCATCGC | 0.301
GCACGAGA | 0.178
ATCTCGCG | 0.206
CCGACACC | -0.195
ACATACGC | -0.0157
CAGTAGGA | -0.109
CCTATTTC | 0.095
CGGACGAA | 0.35
AAACGATT | 0.292
AATGACAA | 0.397
AACGGCGA | 0.327
CTTAGGGC | -0.183
ACTTTCAA | 0.159

Sequence | PBM E-score
CCGTATAC | 0.272
CTATATAC | 0.364
CTGCACGC | -0.24
CTGACACC | -0.0573
ATATCACC | 0.438
AAACGAAG | 0.108
CCTTCGTA | 0.292
GCCGTAGC | 0.0651
ATTCTGTG | 0.00625
ACACTACA | 0.169
ATTGACAA | 0.0759
AACACCAC | 0.00166
AGGTGATC | 0.276
GGTGACGA | 0.276
GCATCTCC | -0.255
CAAATAGA | 0.0564
AACGTATA | 0.1
AACCGTCT | -0.0069
CGGTCAGC | -0.137
CTCATTTC | 0.0189
CCATACGG | 0.281
ATGTTAAT | -0.0223
GAGTGAAA | -0.117
GTCTAAAC | 0.00585
AGTGACAC | 0.382

Sequence | PBM E-score
ATAAACGG | 0.273
CGATATCC | 0.17
TGATCCCA | -0.0944
GAGACGAA | 0.0822
AAATACGC | 0.0308
CAATATTA | 0.271
ATCGTCAC | 0.389
TAACGAGA | 0.295
CACTGCAA | 0.0215
CCCGACGA | 0.196
AAGACAAC | 0.0616
CTGACATC | -0.0102
GCGTACAA | 0.197
CATGAACC | -0.00224
GACGAAGA | 0.253
CGTCGTCC | 0.307
ACACTGGG | -0.134
ACGACATC | 0.303
CCTGATAA | 0.1
ACGATCGC | 0.265
AATTGACT | -0.00646
AATTTATA | 0.191
GAATGATC | 0.32
TCTGATAA | 0.134
CGACGGCG | 0.171

Sequence | PBM E-score
GGTACGGA | 0.13
CAACCGCA | -0.0837
CGTTACAG | -0.0224
GGTCCCAA | -0.136
AACAGTAT | 0.0291
GATTGAGA | 0.21
ACTGGTAC | -0.0194
GGACCCCC | -0.249
GGTGATAC | 0.186
CTCATCAC | 0.217
GTCCGGTA | 0.00344
GCGACGAA | 0.313
GTCACTGA | 0.253
CTCGTTTC | 0.129
GCAGTTAA | -0.0142
GAGGGACA | -0.103
GTTGATAA | 0.199
ATAAATAG | 0.104
GGACGGTA | 0.134
AATTGAAA | 0.116
TCCGTACA | 0.368
CTGTGATA | 0.201
CCGTAGAA | 0.298
GTCGTATA | 0.402
ACAGCTCT | -0.248

Sequence | PBM E-score
GGGCTACC | -0.186
AAGGAACA | -0.0655
AAACTCCT | -0.13
GCGATACA | 0.139
CGCCGTAA | 0.0647
CGTACAAG | 0.357
GAATGCCC | -0.0158
AGTAGTTG | 0.067
AATACTAA | 0.0807
AGTCGTGC | 0.0998
CTTATCAC | 0.369
GCGTCGTA | 0.418
CAGTGACA | 0.3
AAGATATG | 0.283
TACGTTAA | 0.132
CTGCCGTA | 0.122
CTACGAAG | 0.215
AGGGAAGC | -0.197
CTACGATC | 0.195
CATCGTCA | 0.297
ACGCACAT | -0.00733
CGCATCAA | 0.081
AAGTGGTC | -0.131
CAGTAATA | 0.304
CACTTCAG | 0.0421

Sequence | PBM E-score
CGTCACTC | 0.173
CGGCCGAG | 0.0212
GCGTGCAC | -0.0221
CCGTACGG | 0.29
AGATCACT | 0.437
CATACGAG | 0.171
AATCACGG | 0.213
GCATATGA | 0.028
GCAACTCC | -0.257
AAGTCCCC | -0.149
ACATATCC | 0.236
GAACGCGC | 0.0459
CGCCGTCC | 0.308
ATTCGTAC | 0.408
CTTGTCAC | 0.357
GATCCAAA | 0.111
ATGACAAG | 0.282
CCTGACGA | 0.214
CGGACGAC | 0.343
ACGAAAGC | 0.356
CAGACGAA | 0.324
ATCGTACA | 0.34
GCGCACGA | 0.0514
CCGTGACC | 0.157
AAGTGAGG | -0.0213

Sequence | PBM E-score
CCTCTGAG | -0.215
CACTTTTC | 0.192
ATATCGTG | 0.318
CGAATGGA | 0.0823
GCACACAA | -0.00644
CCCTCGTA | 0.126
CATAAACG | 0.22
CAAATCAC | 0.19
GGATATCA | 0.247
ATGACAGC | 0.199
AGACGTGA | 0.227
ATCACGCA | 0.272
GAAATTCA | 0.0636
GTTAACGA | 0.252
GATGTCAC | 0.395
CGAGAGAA | 0.0467
AATGATTA | 0.273
AGAAGTGA | 0.243
TCGACAAA | -0.0435
TCTCCAAA | -0.0776
AACACAAC | -0.029
TACAACCA | -0.0973
AGCGTATG | -0.154
TAGTGTCA | 0.117
ATATCATG | 0.297

Sequence | PBM E-score
GAGAGTGA | 0.324
AACACTGA | -0.142
CGCACGAA | 0.321
ATCGTCAA | 0.342
CGCCCGCG | -0.0644
CCATACGA | 0.283
ACTGGAGA | -0.174
AAGCTAAC | 0.0254
ATCATTAC | 0.262
ATGATTGC | 0.0463
GACGACCA | 0.286
ACAACGCA | -0.00182
AGTGGTGA | 0.131
AATGATGC | 0.196
AGCTTGAC | -0.245
ACGGCTAC | 0.0914
CCGTACCC | 0.267
ATTAAGCC | 0.0493
CGCAAACC | -0.124
CGTACGTA | 0.266
GTACAAAA | 0.344
ACGACAGA | 0.308
TACAGCTA | -0.41
CTTGTCAA | 0.0838
ATGATATG | 0.367

Sequence | PBM E-score
ACGACCTG | 0.0542
TAGTGATA | 0.433
AGGATTGG | -0.0614
AATGACCA | 0.256
AAGGACCG | -0.16
CCCGTGCG | 0.054
ACGGCGAT | 0.313
ATACACGA | 0.179
AATGTCAT | 0.306
ACGAAGAT | 0.284
AACGATAC | 0.32
CCAGTCTA | -0.227
ATGCACGA | 0.362
GAGATACA | 0.146
ATAACGAG | 0.24
TACGATCA | 0.208
GATGACGA | 0.265
TCGTACGA | 0.455
CATGATGG | -0.191
GGTGATGA | 0.34
ACGATGAT | 0.322
CGACAAAA | 0.241
